According to PubChem BioAssay (EPA / NIEHS):
Active and inactive are the calls of the source. The calls were made as follows: active = hit-call score of the fitted dose curve at least 0.9, where 1 is the maximum; inactive = score below 0.9.

Each compound was assayed against Transcriptional activator Myb (Homo sapiens) (UniProt P10242) (assay: ATG_Myb_CIS: Attagene CIS-FACTORIAL HepG2 Assay for human Myeloblastosis (Myb) Proto-Oncogene Transcription Factor (AID 2282986)). Conditions: HepG2 Attagene CIS-FACTORIAL Myb reporter transcription; actives raise or lower the signal.
Transcriptional activator Myb (Homo sapiens), sequence (P10242 whole entry, looked up): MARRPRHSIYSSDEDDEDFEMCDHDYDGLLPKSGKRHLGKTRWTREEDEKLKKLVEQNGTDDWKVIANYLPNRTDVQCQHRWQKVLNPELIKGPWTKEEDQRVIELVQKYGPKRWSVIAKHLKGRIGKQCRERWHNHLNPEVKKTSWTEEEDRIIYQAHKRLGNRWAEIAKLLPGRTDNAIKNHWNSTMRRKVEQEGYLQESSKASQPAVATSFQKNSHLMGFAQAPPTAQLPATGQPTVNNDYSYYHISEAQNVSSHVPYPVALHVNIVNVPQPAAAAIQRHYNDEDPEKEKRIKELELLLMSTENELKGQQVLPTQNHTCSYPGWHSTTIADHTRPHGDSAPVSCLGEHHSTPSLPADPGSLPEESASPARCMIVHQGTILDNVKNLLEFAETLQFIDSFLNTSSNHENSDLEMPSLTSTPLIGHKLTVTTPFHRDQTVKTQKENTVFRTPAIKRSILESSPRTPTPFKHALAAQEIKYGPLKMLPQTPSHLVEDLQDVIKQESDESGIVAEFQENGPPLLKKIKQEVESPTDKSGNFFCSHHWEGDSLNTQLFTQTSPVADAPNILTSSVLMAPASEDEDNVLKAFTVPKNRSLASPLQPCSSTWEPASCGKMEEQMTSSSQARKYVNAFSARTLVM
Method: ATG_CIS is a cell-based, multiplexed-readout assay that uses HepG2, a human liver cell line, with measurements taken at 24 hours after chemical dosing in a 24-well plate.ATG_Myb_CIS is one of 52 assay component(s) measured or calculated from the ATG_CIS assay. It is designed to make measurements of mRNA induction, a form of inducible reporter, as detected with fluorescence intensity signals by Reverse transcription polymerase chain reaction (RT-PCR) and Capillary electrophoresis technology.Data from the assay component ATG_Myb_CIS was analyzed into 1 assay endpoint. This assay endpoint, ATG_Myb_CIS, was analyzed with bidirectional fitting relative to DMSO as the negative control and baseline of activity. Using a type of inducible reporter, measures of mRNA for gain or loss-of-signal activity can be used to understand the reporter gene at the transcription factor-level as they relate to the gene MYB. Furthermore, this assay endpoint can be referred to as a primary readout, because this assay has produced multiple assay endpoints where this one serves a reporter gene function. To generalize the intended target to other relatable targets, this assay endpoint is annotated to the dna binding intended target family, where the subfamily is MYB proteins.
Human liver HepG2 cells are transiently transfected with multiple reporter transcription units (MRTUs) in 6-well plates using FuGene 6 reagent (Roche; 3 ml FuGene/1 mg DNA). The MRTU constructs are regulated by a cis-regulating element (promoter). […] A major difference between the CIS and TRANS system is that in CIS activities of endogenous TFs are measured, whereas the TRANS assay evaluates changes in activities of exogenous, chimeric NR-Gal4 proteins. […] At the end of 24 hour incubation, total RNA was isolated using TriZol reagent (Invitrogen). The isolated RNA is then reverse-transcribed using oligo(dT) primer and Mo-MLV reverse transcriptase (Invitrogen) with DNAse I (Ambion) treatment for 30 min. The one-tenth of the produced cDNA was amplified by PCR using Taq DNA polymerase (Invitrogen) and two reporter sequence-specific primers. The PCR products were fluorescently labeled by primer extension with 6-arboxyfluorescein (6-FAM) 5'-labeled reporter sequence-specific primer (2 min at 95 C, 20 s at 68 C and 10 min at 72 C) and these products were digested with 5U of HpaI (New England Biolabs) for 2h at 37 C. The fragments were purified using Qiaquick PCR columns (Qiagen), analyzed on an ABI 3130xL genetic analyzer (Applied Biosystems) with peak positions identified by using a set of X-rhodamine (ROX)-labeled MapMarker1000 molecular weight standards (BioVentures). The raw capillary electrophoresis data was processed using Attagraph software (Attagene).
In the case of `C=CC(=O)NCOCCCC`, the outcome is reported as “inactive”. `Nc1ccnc(=O)[nH]1` was tested, and the outcome was “inactive”. `CCCCC/C=C\C/C=C\CCCCCCCC(=O)O` was tested, and the outcome was “inactive”. In the case of `O=C1CCCCCCCCCCC1`, the outcome is reported as “inactive”. With `CCCCCCCCC(CO)CCCCCC` (stereo not given) the outcome was “inactive”. For `O=C(Nc1ccccc1)c1cc(Cl)ccc1O`, the outcome was “inactive”. In the case of `CCCCNS(=O)(=O)c1ccccc1`, the outcome is reported as “inactive”. For `CCCCCCC=O`, the outcome was “inactive”. `CC(C)CCOCc1ccccc1` was tested, and the outcome was “inactive”. In the case of `C[N+](C)(C)CCCNS(=O)(=O)C(F)(F)C(F)(F)C(F)(F)C(F)(F)C(F)(F)C(F)(F)C(F)(F)C(F)(F)F`, the outcome is reported as “inactive”. In the case of `C=CC(C)(O)CC/C=C(\C)CC` (stereo not given), the outcome is reported as “inactive”. `CCCCCOC(=O)CCCCC` was tested, and the outcome was “inactive”. With `N#CC1(N)CCCCC1` the outcome was “inactive”. For `CC1CCC(=O)C1=O` (stereo not given), the outcome was “inactive”. With `CC(=O)C(C)C` the outcome was “inactive”. With `Cc1c(O)cccc1O` the outcome was “inactive”. For `CC(C)C(=O)OCCc1ccccc1`, the outcome was “inactive”. For `CCCCCCOc1ccc(N)cc1`, the outcome was “inactive”. `CC(CCC(=O)O)(c1ccc(O)cc1)c1ccc(O)cc1` was tested, and the outcome was “inactive”. `CC(C)=NNC(N)=S` was tested, and the outcome was “inactive”. `c1ccc2c(c1)[nH]c1ccccc12` was tested, and the outcome was “inactive”. For `Cc1c[nH]c(=O)[nH]c1=O`, the outcome was “inactive”. In the case of `CC(=O)/C=C/C1C(C)=CCCC1(C)C` (stereo not given), the outcome is reported as “inactive”. For `O=C1c2ccccc2C(=O)c2cc(S(=O)(=O)O)ccc21`, the outcome was “inactive”. With `CCN1CN(CC)CN(CC)C1` the outcome was “inactive”. In the case of `O=c1c(O)c(-c2ccc(O)cc2O)oc2cc(O)cc(O)c12`, the outcome is reported as “inactive”. With `Nc1cccc(N)n1` the outcome was “inactive”. `CC(=O)OC/C=C(/C)CCC=C(C)C` was tested, and the outcome was “inactive”. `Cc1cc(C)n(CO)n1` was tested, and the outcome was “inactive”. With `Cc1ccc2c(c1)CCCN2` the outcome was “inactive”. For `COC(C=C(C)CCC=C(C)C)OC`, the outcome was “inactive”. In the case of `CC(C=O)c1ccccc1` (stereo not given), the outcome is reported as “inactive”. With `CC(C)COC(=O)CC(C(=O)OCC(C)C)S(=O)(=O)O` (stereo not given) the outcome was “inactive”. With `CC1(C)[C@@H]2CC[C@@]1(C)C(=O)C2` the outcome was “inactive”. For `Nc1ccc(C(=O)O)cc1`, the outcome was “inactive”. `CC(CC=O)CC(C)(C)C` (stereo not given) was tested, and the outcome was “inactive”. In the case of `C=C[C@@]1(C)CC(=O)[C@]2(O)[C@@]3(C)[C@@H](O)CCC(C)(C)[C@@H]3[C@H](O)[C@H](OC(C)=O)[C@@]2(C)O1`, the outcome is reported as “inactive”. With `CC(C)CCCCCOC(=O)CS` the outcome was “inactive”. `Fc1ccc(Br)cc1` was tested, and the outcome was “inactive”. For `O=C(O)c1ccc2c(c1)C(=O)OC2=O`, the outcome was “inactive”.
